{"source": "the supplement of paper PMC10681739"}
{"target": "RUNX1 (UniProt Q01196)", "sequence (Q01196 whole entry)": "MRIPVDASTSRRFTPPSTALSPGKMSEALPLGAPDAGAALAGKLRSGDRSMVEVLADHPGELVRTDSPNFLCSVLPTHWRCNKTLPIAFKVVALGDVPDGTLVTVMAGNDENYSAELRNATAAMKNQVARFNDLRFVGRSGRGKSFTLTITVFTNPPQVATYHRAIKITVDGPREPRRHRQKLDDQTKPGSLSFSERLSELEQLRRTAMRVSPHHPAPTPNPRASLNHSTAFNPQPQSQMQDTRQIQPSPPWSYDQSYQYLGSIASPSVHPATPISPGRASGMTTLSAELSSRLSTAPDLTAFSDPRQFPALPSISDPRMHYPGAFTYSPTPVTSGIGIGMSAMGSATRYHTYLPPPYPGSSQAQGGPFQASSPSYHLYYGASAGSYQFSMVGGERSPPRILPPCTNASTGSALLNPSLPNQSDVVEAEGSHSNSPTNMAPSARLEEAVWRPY", "test": "RUNX1 binding intensity (PBM fluorescence), RUNX1 alone (arbitrary fluorescence units); higher = stronger binding", "conditions": "RUNX1 concentration 2 nM; ETS1 concentration 0 nM", "method": "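Cooperative gcPBM on 36-bp genomic probes with neighbouring ETS1 and RUNX1 sites. Recombinant human RUNX1 (2 nM) was incubated alone or with ETS1 (25 nM) and detected with anti-RUNX1 antibody plus Alexa488 secondary. Values are medians over 4 replicate spots; the RUNX1+ETS1 data were normalised to the RUNX1-only data. The probes sit in constant array flanks that are not printed.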"}
{"sequence": "GAGACACTCTGCTTCCTGCGGTGGAAGATTCAGTAT", "RUNX1 binding intensity": 873}
{"sequence": "CAGTTTGCCCCGGATGTTGACCGCCTTGAAGTCGTA", "RUNX1 binding intensity": 910}
{"sequence": "CCCACCCGGAAATGAGCCAACAGTGGTTTCGCCCCG", "RUNX1 binding intensity": 782}
{"sequence": "GTGCCGGCGGCCGGATGTGGGCGGGGCCACGGGGAG", "RUNX1 binding intensity": 753}
{"sequence": "GAGTACAGGAAATGCAAAGTAAAACCACAGTGAGAT", "RUNX1 binding intensity": 904}
{"sequence": "CCGGGAAGGCGGAAGCAGCAGAGACGCCGCAAGGCC", "RUNX1 binding intensity": 823}
{"sequence": "TGACATTTCCGGCCCCACCTCGGCCCGCAGCGCCGC", "RUNX1 binding intensity": 955}
{"sequence": "TTTACAGGAAATTACAGGGGTTAAACCAAACCACAA", "RUNX1 binding intensity": 941}
{"sequence": "GCCTGTCGCAGGAACGGAAGTGGTTACGGCCCTAGT", "RUNX1 binding intensity": 830}
{"sequence": "TGCCTCACCTCACATCCGTTTGTGGCTGCCGAGTGC", "RUNX1 binding intensity": 950}
{"sequence": "GCGCCCGGAAGGAAGGCTGGGGTAGGTTGTGGTTTC", "RUNX1 binding intensity": 830}
{"sequence": "TTTAGACACCGCTTCCTGCCACAAGCCCAAGACTTA", "RUNX1 binding intensity": 918}
{"sequence": "CCTTTACGTTTTCCTGTTGCGGGTTCTATCGCTCTG", "RUNX1 binding intensity": 1600}
{"sequence": "ATGTCTTCCTGTACAGGAACTGGGTCCCAGCCGCAG", "RUNX1 binding intensity": 745}
{"sequence": "CAAGGTTCCTCCGCTTCCTGCCCGCAGGCCGAACCT", "RUNX1 binding intensity": 840}
{"sequence": "AGCGCCGGAAGTGTGTCTGCGTAAAACTGCGGCTCG", "RUNX1 binding intensity": 740}
{"sequence": "GAGCCTGTTGCTTCCGGTTCAGAGCCCACATGCTGG", "RUNX1 binding intensity": 736}
{"sequence": "AGTACGATGGGAGGAAGTGGTTTGTAAGAGGAGGAC", "RUNX1 binding intensity": 640}
{"sequence": "CTGAGCAAAAGGAGGAAGCTGTGGTCTGTGTACCCA", "RUNX1 binding intensity": 810}
{"sequence": "CACTTCCTGCCCTCTTCCACTTTCAAAACCACATCA", "RUNX1 binding intensity": 4540}
{"sequence": "CCTCTGAGGCAGGAAGCTGCGGTGAAGTCTGAAGTT", "RUNX1 binding intensity": 871}
{"sequence": "GCCCCTAAACCGGATGCGGCAGCCACCGCGGACCCC", "RUNX1 binding intensity": 1290}
{"sequence": "AGGGCTGAAACAGGATGTGGTGAGTGAGGTAGGGTG", "RUNX1 binding intensity": 816}
{"sequence": "CCAACACAGGAAATAATTTGAAACCACAATCAGAAA", "RUNX1 binding intensity": 1290}
{"sequence": "GTAAAAGAGGAAGTAACACCTCCTTGCGGTTGAGAC", "RUNX1 binding intensity": 1020}
{"sequence": "AGTCTAACCAACAAAGGATGTGGTAGGTAAAAGGTT", "RUNX1 binding intensity": 834}
{"sequence": "CCTCAATTTCCTGGCCAGAGAAACCACTGCCTCTCA", "RUNX1 binding intensity": 1030}
{"sequence": "GGGTGCAGACGGGAAGTTGCGGCTGCCAGCGAAGCT", "RUNX1 binding intensity": 741}
{"sequence": "AAGTTTTGGGTTTTCCGCCCACAGCCGCCGAAAGTG", "RUNX1 binding intensity": 888}
{"sequence": "GAGGGCTGCTTCCTGCTCTGTGGAGGCCGCAGCGGG", "RUNX1 binding intensity": 682}
{"sequence": "CAGGCTGCTTCCGGCGCGCGGCAGAGCGGTCAGAGC", "RUNX1 binding intensity": 714}
{"sequence": "GAGAAACAAACAGGATGTGGTCTCTGCCCTGGAGGA", "RUNX1 binding intensity": 737}
{"sequence": "GGGAGGTGTCCAGGAAGTGGTTGGAGAGTCTGGTCT", "RUNX1 binding intensity": 756}
{"sequence": "TCTGTCGCACATCCGGTGTGAGCTGCGGGGCGGTGG", "RUNX1 binding intensity": 753}
{"sequence": "TGACGGCAGGCAGGATGTGGTGAGACAAATCCACTC", "RUNX1 binding intensity": 904}
{"sequence": "AGCGCCCCATCCCGCGGATGTGGTAAAGCTTCGCGC", "RUNX1 binding intensity": 788}
{"sequence": "TGCAAGAGGAAGCTGGGGTTTGTGGTTCATGTTTTG", "RUNX1 binding intensity": 874}
{"sequence": "TATGGCGGGCAGGAAGTGCGGGTGCGCGCCTGCGCA", "RUNX1 binding intensity": 642}
{"sequence": "AGCAGGAAGTATGTTGAAAGTCATAACCACAGCAAA", "RUNX1 binding intensity": 776}
{"sequence": "CCGATGGCGGCGGAACTGTGGTCAGGGCTGCCCTGA", "RUNX1 binding intensity": 825}
{"target": "T1, ETS1 (UniProt P14921)", "T1 sequence": "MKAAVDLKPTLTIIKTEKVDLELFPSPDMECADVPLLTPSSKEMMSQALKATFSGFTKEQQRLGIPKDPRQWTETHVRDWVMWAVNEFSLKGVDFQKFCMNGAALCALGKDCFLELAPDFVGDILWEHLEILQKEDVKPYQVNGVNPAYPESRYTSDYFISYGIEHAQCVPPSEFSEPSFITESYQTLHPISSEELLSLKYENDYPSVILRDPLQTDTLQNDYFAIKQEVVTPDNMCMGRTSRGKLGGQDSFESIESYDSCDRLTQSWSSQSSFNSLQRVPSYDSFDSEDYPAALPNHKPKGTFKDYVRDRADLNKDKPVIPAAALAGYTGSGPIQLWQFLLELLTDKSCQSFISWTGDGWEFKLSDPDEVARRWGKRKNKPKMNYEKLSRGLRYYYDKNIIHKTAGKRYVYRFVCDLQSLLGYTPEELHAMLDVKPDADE", "test": "ETS1 binding intensity (PBM fluorescence) in presence of RUNX1, normalised to ETS1-only experiment (arbitrary fluorescence units); higher = stronger binding", "conditions": "ETS1 concentration 1 nM; RUNX1 concentration 25 nM"}
{"sequence": "GAGACACTCTGCTTCCTGCGGTGGAAGATTCAGTAT", "ETS1 binding intensity": 482}
{"sequence": "CAGTTTGCCCCGGATGTTGACCGCCTTGAAGTCGTA", "ETS1 binding intensity": 4900}
{"sequence": "CCCACCCGGAAATGAGCCAACAGTGGTTTCGCCCCG", "ETS1 binding intensity": 2010}
{"sequence": "GTGCCGGCGGCCGGATGTGGGCGGGGCCACGGGGAG", "ETS1 binding intensity": 16200}
{"sequence": "GAGTACAGGAAATGCAAAGTAAAACCACAGTGAGAT", "ETS1 binding intensity": 4550}
{"sequence": "CCGGGAAGGCGGAAGCAGCAGAGACGCCGCAAGGCC", "ETS1 binding intensity": 1560}
{"sequence": "TGACATTTCCGGCCCCACCTCGGCCCGCAGCGCCGC", "ETS1 binding intensity": 1170}
{"sequence": "TTTACAGGAAATTACAGGGGTTAAACCAAACCACAA", "ETS1 binding intensity": 1140}
{"sequence": "GCCTGTCGCAGGAACGGAAGTGGTTACGGCCCTAGT", "ETS1 binding intensity": 19800}
{"sequence": "TGCCTCACCTCACATCCGTTTGTGGCTGCCGAGTGC", "ETS1 binding intensity": 1310}
{"sequence": "GCGCCCGGAAGGAAGGCTGGGGTAGGTTGTGGTTTC", "ETS1 binding intensity": 2740}
{"sequence": "TTTAGACACCGCTTCCTGCCACAAGCCCAAGACTTA", "ETS1 binding intensity": 839}
{"sequence": "CCTTTACGTTTTCCTGTTGCGGGTTCTATCGCTCTG", "ETS1 binding intensity": 592}
{"sequence": "ATGTCTTCCTGTACAGGAACTGGGTCCCAGCCGCAG", "ETS1 binding intensity": 4430}
{"sequence": "CAAGGTTCCTCCGCTTCCTGCCCGCAGGCCGAACCT", "ETS1 binding intensity": 1600}
{"sequence": "AGCGCCGGAAGTGTGTCTGCGTAAAACTGCGGCTCG", "ETS1 binding intensity": 3720}
{"sequence": "GAGCCTGTTGCTTCCGGTTCAGAGCCCACATGCTGG", "ETS1 binding intensity": 3370}
{"sequence": "AGTACGATGGGAGGAAGTGGTTTGTAAGAGGAGGAC", "ETS1 binding intensity": 3390}
{"sequence": "CTGAGCAAAAGGAGGAAGCTGTGGTCTGTGTACCCA", "ETS1 binding intensity": 1800}
{"sequence": "CACTTCCTGCCCTCTTCCACTTTCAAAACCACATCA", "ETS1 binding intensity": 1850}
{"sequence": "CCTCTGAGGCAGGAAGCTGCGGTGAAGTCTGAAGTT", "ETS1 binding intensity": 11800}
{"sequence": "GCCCCTAAACCGGATGCGGCAGCCACCGCGGACCCC", "ETS1 binding intensity": 16600}
{"sequence": "AGGGCTGAAACAGGATGTGGTGAGTGAGGTAGGGTG", "ETS1 binding intensity": 16600}
{"sequence": "CCAACACAGGAAATAATTTGAAACCACAATCAGAAA", "ETS1 binding intensity": 4460}
{"sequence": "GTAAAAGAGGAAGTAACACCTCCTTGCGGTTGAGAC", "ETS1 binding intensity": 6840}
{"sequence": "AGTCTAACCAACAAAGGATGTGGTAGGTAAAAGGTT", "ETS1 binding intensity": 2640}
{"sequence": "CCTCAATTTCCTGGCCAGAGAAACCACTGCCTCTCA", "ETS1 binding intensity": 526}
{"sequence": "GGGTGCAGACGGGAAGTTGCGGCTGCCAGCGAAGCT", "ETS1 binding intensity": 2530}
{"sequence": "AAGTTTTGGGTTTTCCGCCCACAGCCGCCGAAAGTG", "ETS1 binding intensity": 684}
{"sequence": "GAGGGCTGCTTCCTGCTCTGTGGAGGCCGCAGCGGG", "ETS1 binding intensity": 594}
{"sequence": "CAGGCTGCTTCCGGCGCGCGGCAGAGCGGTCAGAGC", "ETS1 binding intensity": 1160}
{"sequence": "GAGAAACAAACAGGATGTGGTCTCTGCCCTGGAGGA", "ETS1 binding intensity": 12000}
{"sequence": "GGGAGGTGTCCAGGAAGTGGTTGGAGAGTCTGGTCT", "ETS1 binding intensity": 3340}
{"sequence": "TCTGTCGCACATCCGGTGTGAGCTGCGGGGCGGTGG", "ETS1 binding intensity": 10600}
{"sequence": "TGACGGCAGGCAGGATGTGGTGAGACAAATCCACTC", "ETS1 binding intensity": 8840}
{"sequence": "AGCGCCCCATCCCGCGGATGTGGTAAAGCTTCGCGC", "ETS1 binding intensity": 4400}
{"sequence": "TGCAAGAGGAAGCTGGGGTTTGTGGTTCATGTTTTG", "ETS1 binding intensity": 1000}
{"sequence": "TATGGCGGGCAGGAAGTGCGGGTGCGCGCCTGCGCA", "ETS1 binding intensity": 5650}
{"sequence": "AGCAGGAAGTATGTTGAAAGTCATAACCACAGCAAA", "ETS1 binding intensity": 3050}
{"sequence": "CCGATGGCGGCGGAACTGTGGTCAGGGCTGCCCTGA", "ETS1 binding intensity": 510}
